The values that follow come from ChEMBL document CHEMBL1157539, “Thousands of chemical starting points for antimalarial lead identification” (Nature, 2010).

Molecules are shown by their SMILES.

The test system of the first assay is Plasmodium falciparum. Kind of assay: GSK_TCMDC: Inhibition of Plasmodium falciparum 3D7 in whole red blood cells, using parasite LDH activity as an index of growth. Test compounds present at 2uM. In kind it is functional.
For the molecule `COc1nc2c(CCN3CC[C@@H](NCc4cc(C#N)c5c(c4)CCO5)[C@@H](O)C3)ccnc2cc1F.Cl`, the Inhibition (as a rule, the change of the read-out against control, counted positive when it falls) is 92%.
`O=C(/C=C/c1ccccc1O)N1CCC(CCN2CCC(c3c[nH]c4ccccc34)CC2)CC1` came in with an Inhibition of 100%.
`COc1cc(CNCCCNc2nc3ncccc3[nH]2)c2[nH]cc(Br)c2c1` showed an Inhibition of 92%.
On the same count and under the same terms, for `COc1cc(NCC(CN)Cc2ccc3c(c2)OCO3)nc2ccccc12.Cl` (stereo not given) the value was 94%; for `Cc1cc(C)n2nc(C(=O)Nc3cc(C(F)(F)F)ccc3N3CCOCC3)nc2n1`, 94%.
The molecule `O=C(Cc1ccccc1)NC(Nc1ccc([N+](=O)[O-])cc1)C(Cl)(Cl)Cl` (stereo not given) had an Inhibition of 99%.
On to `CC(C)C[C@H](NC(=O)c1ccc(OCCN2CCOCC2)cc1)C(=O)N[C@H](/C=N/N1CC(=O)NC1=O)CCc1ccccc1`, for which the Inhibition amounted to 88%.
As to `O=C(/C=C/c1ccc(C(F)(F)F)cc1)NCCCCCN1CCN(C(=O)Nc2ccc(Cl)c(Cl)c2)CC1`, the Inhibition was 95%.
Still for that read-out and setting: for `Cc1nnc2c(NC(=O)NC3CCCC3)cc3cc(-c4ccc(CN5CCCCC5)cc4)ccc3n12` the value was 99%; for `Cc1ccc(O)cc1C[C@@H]1C(=O)CC[C@@]2(C)[C@H]1CC[C@]2(C)O`, 96%.
Molecule `COc1ccc2ncc(F)c([C@H](O)CN3CCC(NCc4cc5c(cn4)OCCO5)CC3)c2c1.Cl` had an Inhibition of 100%.
The same measure, in the same setting: for `CCOC(=O)c1ccc(NC(=O)N(Cc2ccc(-c3ccc(CN4CCNCC4)cc3)cc2)Cc2cccnc2)cc1.O=C(O)C(F)(F)F` the value was 94%; for `CCCc1cc(Cc2cnc(N)nc2N)cc(CCC)c1O.Cl`, 96%.
In the case of `O=C(Cc1ccc(F)cc1)NC1CCN(c2ccnc3cc(Cl)ccc23)C1.O=C(O)C(F)(F)F` (stereo not given), the Inhibition came to 99%.
`CN1CCOc2ccc(Nc3nnc(-c4cccc(-c5cccnc5)c4)o3)cc2C1` returned an Inhibition of 100%.
In turn, `O=C(Nc1ccc2ccccc2c1)N1CCC(NCc2cccc([N+](=O)[O-])c2)CC1.O=C(O)C(F)(F)F` returned an Inhibition of 98%.
In turn, `Cc1cc(C(=O)Nc2ccc3c(ccn3C3CCCN(Cc4ccc(C(F)(F)F)cc4F)CC3)c2)no1` (stereo not given) had an Inhibition of 92%.
As for `CC1(C)CCC(C)(C)c2c1ccc(C1CCN(CCCCNC(=O)c3ccc(-c4ccc(Cl)cc4)cc3)CC1)c2O`, the Inhibition came out at 100%.
Still for that read-out and setting: for `CCOC(=O)c1c(NC(NC(=O)c2ccc(C(C)(C)C)cc2)C(Cl)(Cl)Cl)sc2c1CCCC2` (stereo not given) the value was 98%; for `O=C(Nc1ccc(C(F)(F)F)cc1)c1cccc(S(=O)(=O)NC2CCN(CC3CCCCC3)C2)c1.O=C(O)C(F)(F)F` (stereo not given), 98%.
`Cc1nc(-c2cccc(Nc3nccc(NCC(O)c4cccc(C(F)(F)F)c4)n3)c2)cs1` (stereo not given) displayed an Inhibition of 100%.
In turn, `O=C(CN1CCN(C(C(=O)Nc2cc(C(F)(F)F)ccc2Cl)c2ccccc2)CC1)NC1CC1` (stereo not given) had an Inhibition of 95%.
In turn, `Nc1cc(-c2ccc3ccccc3c2)nc2ccccc12` returned an Inhibition of 99%.
`CN(CCc1ccccc1)c1ncc(-c2ccccc2CNCc2ccccc2O)cn1` had an Inhibition of 99%.
Same read-out and setting: for `COc1ccc(NC(=O)Nc2ccc(-c3cccc(-c4nc5cccc(C)c5[nH]4)c3)cc2)cc1` the value was 100%; for `Cc1cc(=O)[nH]c2cc(Nc3ccnc(Nc4cccc(C(N)=O)c4)n3)ccc12.Cl`, 99%.
Molecule `CC(C)COc1ccc(Cl)cc1Cc1nc(-c2nc3ccc(CN(C)C)cc3[nH]2)co1.Cl` returned an Inhibition of 97%.
The molecule `Cc1cccc(C(=O)N2CCN(Cc3cccc(NC(=O)c4cccs4)c3)CC2)c1.O=C(O)C(F)(F)F` yielded an Inhibition of 95%.
As for `Cc1cc(OCCCN2CCC(NS(=O)(=O)c3ccc(C(F)(F)F)cc3)CC2)c2ccccc2n1`, the Inhibition was 95%.
`CCCCCOc1c(CCC)cc(Cc2cnc(N)nc2N)cc1CCC` displayed an Inhibition of 94%.
In turn, `Cc1cnc2ccc(NS(=O)(=O)c3sc4ccc(Cl)cc4c3C)cc2c1N1CCNCC1.Cl` came in with an Inhibition of 99%.
Same read-out and setting: for `CC(C)(C)c1nn(-c2ccccc2)c2[nH]c(=O)c(CNCCc3ccccc3)cc12` the value was 94%; for `O=C(Nc1ccc(N2CCNCC2)cc1)c1ccn2ncc(-c3cccc(Cl)c3)c2n1`, 96%.
The molecule `OC(CNc1ccnc(Nc2ccc(Cl)cc2)n1)c1ccccc1C(F)(F)F` (stereo not given) came in with an Inhibition of 98%.
`CC(C)NCC(=O)Nc1cccc(C(=O)Nc2cccc(C(F)(F)F)c2)c1`: the Inhibition is recorded as 97%.
As to `Cc1ccccc1C1CCN(C2CCC(NC(=O)/C=C/c3ccc(Cl)cc3)CC2)CC1` (stereo not given), the Inhibition is given as 99%.
`Cc1cc(N(C)C)nc(Nc2ccc(NC(=O)c3c(F)cccc3Cl)cc2)n1` registered an Inhibition of 90%.
The molecule `Cc1ccc2cc(C3NC(=O)c4ccccc4N3)c(Cl)nc2c1` (stereo not given) had an Inhibition of 91%.
`Cc1[nH]c(C)c(-c2ccc(Oc3cccc(Cl)c3)cc2)c(=O)c1Br` displayed an Inhibition of 98%.
Regarding `O=C(NCc1cccc(F)c1)Nc1cccc(-c2cccc(-c3nc4cc(C(F)(F)F)ccc4[nH]3)c2)c1`, the Inhibition is reported as 93%.

The test system of another assay is Plasmodium falciparum. Description: GSK_TCMDC: Inhibition of Plasmodium falciparum Dd2 in whole red blood cells, using parasite LDH activity as an index of growth. Test compounds present at 2uM. The assay is classed as functional.
`COc1nc2c(CCN3CC[C@@H](NCc4cc(C#N)c5c(c4)CCO5)[C@@H](O)C3)ccnc2cc1F.Cl` displayed an Inhibition of 35%.
The same measure, in the same setting: for `O=C(/C=C/c1ccccc1O)N1CCC(CCN2CCC(c3c[nH]c4ccccc34)CC2)CC1` the value was 15%; for `COc1cc(CNCCCNc2nc3ncccc3[nH]2)c2[nH]cc(Br)c2c1`, 3%.
On to `COc1cc(NCC(CN)Cc2ccc3c(c2)OCO3)nc2ccccc12.Cl` (stereo not given), for which the Inhibition is listed as 6%.
With `Cc1cc(C)n2nc(C(=O)Nc3cc(C(F)(F)F)ccc3N3CCOCC3)nc2n1`, the Inhibition came out at 91%.
The molecule `O=C(Cc1ccccc1)NC(Nc1ccc([N+](=O)[O-])cc1)C(Cl)(Cl)Cl` (stereo not given) yielded an Inhibition of 100%.
In the case of `CC(C)C[C@H](NC(=O)c1ccc(OCCN2CCOCC2)cc1)C(=O)N[C@H](/C=N/N1CC(=O)NC1=O)CCc1ccccc1`, the Inhibition is recorded as 67%.
On the same count and under the same terms, for `O=C(/C=C/c1ccc(C(F)(F)F)cc1)NCCCCCN1CCN(C(=O)Nc2ccc(Cl)c(Cl)c2)CC1` the value was 0%.
As for `Cc1nnc2c(NC(=O)NC3CCCC3)cc3cc(-c4ccc(CN5CCCCC5)cc4)ccc3n12`, the Inhibition was 93%.
The molecule `Cc1ccc(O)cc1C[C@@H]1C(=O)CC[C@@]2(C)[C@H]1CC[C@]2(C)O` yielded an Inhibition of 0%.
`COc1ccc2ncc(F)c([C@H](O)CN3CCC(NCc4cc5c(cn4)OCCO5)CC3)c2c1.Cl` yielded an Inhibition of 97%.
For `CCOC(=O)c1ccc(NC(=O)N(Cc2ccc(-c3ccc(CN4CCNCC4)cc3)cc2)Cc2cccnc2)cc1.O=C(O)C(F)(F)F`, the Inhibition came to 34%.
`CCCc1cc(Cc2cnc(N)nc2N)cc(CCC)c1O.Cl`: the Inhibition was determined as 5%.
As to `O=C(Cc1ccc(F)cc1)NC1CCN(c2ccnc3cc(Cl)ccc23)C1.O=C(O)C(F)(F)F` (stereo not given), the Inhibition was found to be 85%.
Consider `CN1CCOc2ccc(Nc3nnc(-c4cccc(-c5cccnc5)c4)o3)cc2C1`, for which the Inhibition was determined as 100%.
For `O=C(Nc1ccc2ccccc2c1)N1CCC(NCc2cccc([N+](=O)[O-])c2)CC1.O=C(O)C(F)(F)F`, the Inhibition was determined as 0%.
In turn, `Cc1cc(C(=O)Nc2ccc3c(ccn3C3CCCN(Cc4ccc(C(F)(F)F)cc4F)CC3)c2)no1` (stereo not given) yielded an Inhibition of 95%.
On the same count and under the same terms, for `CC1(C)CCC(C)(C)c2c1ccc(C1CCN(CCCCNC(=O)c3ccc(-c4ccc(Cl)cc4)cc3)CC1)c2O` the value was 72%; for `CCOC(=O)c1c(NC(NC(=O)c2ccc(C(C)(C)C)cc2)C(Cl)(Cl)Cl)sc2c1CCCC2` (stereo not given), 94%; for `O=C(Nc1ccc(C(F)(F)F)cc1)c1cccc(S(=O)(=O)NC2CCN(CC3CCCCC3)C2)c1.O=C(O)C(F)(F)F` (stereo not given), 10%.
On the same count and under the same terms, for `Cc1nc(-c2cccc(Nc3nccc(NCC(O)c4cccc(C(F)(F)F)c4)n3)c2)cs1` (stereo not given) the value was 99%; for `O=C(CN1CCN(C(C(=O)Nc2cc(C(F)(F)F)ccc2Cl)c2ccccc2)CC1)NC1CC1` (stereo not given), 93%; for `Nc1cc(-c2ccc3ccccc3c2)nc2ccccc12`, 52%.
Molecule `CN(CCc1ccccc1)c1ncc(-c2ccccc2CNCc2ccccc2O)cn1` gave an Inhibition of 94%.
On to `COc1ccc(NC(=O)Nc2ccc(-c3cccc(-c4nc5cccc(C)c5[nH]4)c3)cc2)cc1`, for which the Inhibition came to 75%.
For `Cc1cc(=O)[nH]c2cc(Nc3ccnc(Nc4cccc(C(N)=O)c4)n3)ccc12.Cl`, the Inhibition was determined as 98%.
`CC(C)COc1ccc(Cl)cc1Cc1nc(-c2nc3ccc(CN(C)C)cc3[nH]2)co1.Cl` had an Inhibition of 87%.
Molecule `Cc1cccc(C(=O)N2CCN(Cc3cccc(NC(=O)c4cccs4)c3)CC2)c1.O=C(O)C(F)(F)F` registered an Inhibition of 95%.
`Cc1cc(OCCCN2CCC(NS(=O)(=O)c3ccc(C(F)(F)F)cc3)CC2)c2ccccc2n1` yielded an Inhibition of 24%.
Same read-out and setting: for `CCCCCOc1c(CCC)cc(Cc2cnc(N)nc2N)cc1CCC` the value was 0%; for `Cc1cnc2ccc(NS(=O)(=O)c3sc4ccc(Cl)cc4c3C)cc2c1N1CCNCC1.Cl`, 0%.
Take `CC(C)(C)c1nn(-c2ccccc2)c2[nH]c(=O)c(CNCCc3ccccc3)cc12`: the Inhibition was determined as 90%.
In turn, `O=C(Nc1ccc(N2CCNCC2)cc1)c1ccn2ncc(-c3cccc(Cl)c3)c2n1` showed an Inhibition of 53%.
The molecule `OC(CNc1ccnc(Nc2ccc(Cl)cc2)n1)c1ccccc1C(F)(F)F` (stereo not given) gave an Inhibition of 28%.
`CC(C)NCC(=O)Nc1cccc(C(=O)Nc2cccc(C(F)(F)F)c2)c1` registered an Inhibition of 89%.
On the same count and under the same terms, for `Cc1ccccc1C1CCN(C2CCC(NC(=O)/C=C/c3ccc(Cl)cc3)CC2)CC1` (stereo not given) the value was 25%; for `Cc1cc(N(C)C)nc(Nc2ccc(NC(=O)c3c(F)cccc3Cl)cc2)n1`, 36%.
On to `Cc1ccc2cc(C3NC(=O)c4ccccc4N3)c(Cl)nc2c1` (stereo not given), for which the Inhibition worked out at 38%.
The same measure, in the same setting: for `Cc1[nH]c(C)c(-c2ccc(Oc3cccc(Cl)c3)cc2)c(=O)c1Br` the value was 97%; for `O=C(NCc1cccc(F)c1)Nc1cccc(-c2cccc(-c3nc4cc(C(F)(F)F)ccc4[nH]3)c2)c1`, 32%.
